According to PubChem BioAssay (Tox21):
Results filed as inconclusive are left out. Where a call stands in place of a potency, no number is given. Active and inactive are the calls of the source. Unless noted, calls come from the whole dose curve; as a rule, active = well fitted curve in the direction sought with a large enough effect in the repeat runs; inconclusive = weak or mixed curves; inactive = no such curve, though single readings can be large; an effect the other way counts as inactive or inconclusive.

Assays:
[1] = qHTS assay to identify small molecule antagonists of the glucocorticoid receptor (GR) signaling pathway - cell viability counter screen (AID 720693); note: nearly all actives have a fitted effect of over 55% in size
[2] = qHTS assay for identifying genotoxic compounds that show differential cytotoxicity against isogenic chicken DT40 cell lines with known DNA damage response pathways - wild type cell line (AID 743012); note: nearly all actives have a fitted effect of over 60% in size; note: potency is the fitted concentration of half-maximal effect
Method in brief: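 Endpoint: CellTiter-Glo luminescence, 30 min RT. Cells: wild type DT40, 300/well. Exposure: compounds in DMSO, 40 h, 37 C/5% CO2, after ~0.5 h pre-incubation.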

[3] = qHTS assay for identifying genotoxic compounds that show differential cytotoxicity against isogenic chicken DT40 cell lines with known DNA damage response pathways - Rev3 mutant cell line (AID 743014); note: nearly all actives have a fitted effect of over 55% in size; note: potency is the fitted concentration of half-maximal effect
[4] = qHTS assay to identify small molecule antagonists of the androgen receptor (AR) signaling pathway - cell viability counter screen (AID 743033; note: nearly all actives have a fitted effect of over 45% in size)
[5] = qHTS assay to identify small molecule antagonists of the androgen receptor (AR) signaling pathway using the MDA cell line - cell viability counter screen (AID 743041; note: nearly all actives have a fitted effect of over 45% in size)
Method in brief: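 In this qHTS counter assay, fluorescence intensity after CellTiter-Fluor addition indicated viability of MDA-kb2 AR-luc cells given compounds and R1881 for 16 h at 37C.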

[6] = qHTS assay to identify small molecule antagonists of the thyroid receptor (TR) signaling pathway - cell viability counter screen (AID 743064); note: nearly all actives have a fitted effect of over 50% in size
Method in brief: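 Same-well viability check: GH3.TRE-Luc cells stimulated with 1 nM T3 alongside test compound for 23.5 h, followed by CellTiter-Fluor fluorescence.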

[7] = qHTS assay to identify small molecule antagonists of the thyroid receptor (TR) signaling pathway (AID 743065); note: series mostly up to about 70 µM; nearly all actives have a fitted effect of over 55% in size
Method in brief: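 GH3.TRE-Luc rat pituitary cells carrying two TR response elements driving luciferase were plated for 4 h, given compound plus 1 nM T3 (final), and incubated 23.5 h at 37 C. ONE-Glo luminescence measured reporter inhibition; CellTiter-Fluor fluorescence tracked cytotoxicity.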

[8] = system: thyroid hormone receptor (rat, GH3 cells); assay: qHTS assay to identify small molecule agonists of the thyroid receptor (TR) signaling pathway (AID 743066; calls by dose curve)
[9] = target: Estrogen receptor (Homo sapiens) (UniProt P03372); assay: qHTS assay to identify small molecule antagonists of the estrogen receptor alpha (ER-alpha) signaling pathway (AID 743069; active = well fitted curve in the direction sought with a large enough effect in the signal ratio in the repeat runs, not every such curve was filed as active; the % refers to the signal ratio)
Estrogen receptor (Homo sapiens), sequence (P03372 whole entry, looked up): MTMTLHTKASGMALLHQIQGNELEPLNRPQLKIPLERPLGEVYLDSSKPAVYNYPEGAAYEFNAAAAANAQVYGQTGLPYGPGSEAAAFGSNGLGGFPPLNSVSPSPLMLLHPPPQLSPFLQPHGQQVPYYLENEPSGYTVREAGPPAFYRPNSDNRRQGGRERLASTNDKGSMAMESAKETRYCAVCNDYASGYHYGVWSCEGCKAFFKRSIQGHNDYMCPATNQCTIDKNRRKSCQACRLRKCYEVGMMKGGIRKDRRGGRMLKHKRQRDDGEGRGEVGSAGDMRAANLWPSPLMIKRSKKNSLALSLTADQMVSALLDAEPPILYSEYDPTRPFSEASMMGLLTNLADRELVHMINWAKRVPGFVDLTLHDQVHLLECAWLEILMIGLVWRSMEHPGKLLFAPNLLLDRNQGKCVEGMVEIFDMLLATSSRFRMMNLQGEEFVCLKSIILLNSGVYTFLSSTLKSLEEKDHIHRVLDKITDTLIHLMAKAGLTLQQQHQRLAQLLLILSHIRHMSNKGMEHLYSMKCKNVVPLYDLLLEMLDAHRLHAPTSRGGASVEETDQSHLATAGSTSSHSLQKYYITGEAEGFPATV
Method in brief: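 A 17beta-estradiol challenge was applied right after compound transfer to ER-alpha-UAS-bla HEK293 cells previously kept in charcoal-stripped serum. Plates stood 18 hr at 37C and 5% CO2; fluorescence was read following 2 hr FRET substrate loading at room temperature.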

[10] = qHTS assay to identify small molecule antagonists of the estrogen receptor alpha (ER-alpha) signaling pathway - cell viability counter screen (AID 743074; calls by dose curve;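 note: HEK293 cells carrying ER-alpha-UAS-bla reporter stimulated with 17beta-estradiol; nearly all actives have a fitted effect of over 45% in size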)
[11] = target: Estrogen receptor (Homo sapiens) (UniProt P03372); assay: qHTS assay to identify small molecule agonists of the estrogen receptor alpha (ER-alpha) signaling pathway (AID 743075; calls by dose curve;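 note: HEK293 GripTite cells with ER-alpha and UAS-driven beta-lactamase reporter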)
[12] = target: Estrogen receptor (Homo sapiens) (UniProt P03372); assay: qHTS assay to identify small molecule agonists of the estrogen receptor alpha (ER-alpha) signaling pathway using the BG1 cell line (AID 743079); note: nearly all actives have a fitted effect of over 20% in size; note: potency is the fitted concentration of half-maximal effect
[13] = qHTS assay to identify small molecule antagonists of the estrogen receptor alpha (ER-alpha) signaling pathway using the BG1 cell line (AID 743080; calls by dose curve;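 note: BG1 cells stimulated with 17beta-estradiol alongside compound; series mostly up to about 70 µM; nearly all actives have a fitted effect of over 25% in size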)
Method in brief: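 BG1-Luc-4E2 cells (endogenous full-length ER-alpha, 4xERE luciferase) hormone-starved 5 days in charcoal-stripped FBS, plated 4,000/well for 24 h, then compound plus 17beta-estradiol for 21.5 h at 37 C; ONE-Glo luminescence read.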

[14] = qHTS assay to identify small molecule antagonists of the estrogen receptor alpha (ER-alpha) signaling pathway using the BG1 cell line - cell viability counter screen (AID 743081);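 note: compound given together with 17beta-estradiol as the ER stimulus; series mostly up to about 70 µM; nearly all actives have a fitted effect of over 45% in size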
Aromatase (Homo sapiens) = Aromatase (Homo sapiens) (UniProt P11511); assay: qHTS assay to identify aromatase inhibitors (AID 743083); note: series mostly up to about 70 µM; nearly all actives have a fitted effect of over 55% in size
Aromatase (Homo sapiens), sequence (P11511 whole entry, looked up): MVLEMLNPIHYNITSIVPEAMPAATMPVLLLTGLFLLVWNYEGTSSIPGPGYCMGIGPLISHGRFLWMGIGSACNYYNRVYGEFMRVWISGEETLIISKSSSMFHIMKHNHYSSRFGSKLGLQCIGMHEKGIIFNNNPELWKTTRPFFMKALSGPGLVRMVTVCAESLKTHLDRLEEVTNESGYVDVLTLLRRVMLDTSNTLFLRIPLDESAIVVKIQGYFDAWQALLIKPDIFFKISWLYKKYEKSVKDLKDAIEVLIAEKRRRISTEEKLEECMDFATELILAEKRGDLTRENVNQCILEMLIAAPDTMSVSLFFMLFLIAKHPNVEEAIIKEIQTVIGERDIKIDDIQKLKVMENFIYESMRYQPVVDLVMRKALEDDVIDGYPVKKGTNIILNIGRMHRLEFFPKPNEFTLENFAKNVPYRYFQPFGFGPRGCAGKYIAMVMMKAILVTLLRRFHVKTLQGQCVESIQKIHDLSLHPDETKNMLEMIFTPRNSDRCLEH

[15] = qHTS assay for identifying genotoxic compounds that show differential cytotoxicity against isogenic chicken DT40 cell lines with known DNA damage response pathways - Rad54/Ku70 mutant cell line (AID 743015); note: nearly all actives have a fitted effect of over 60% in size
[16] = target: Androgen receptor (Homo sapiens) (UniProt P10275); assay: qHTS assay to identify small molecule antagonists of the androgen receptor (AR) signaling pathway (AID 743035; active = well fitted inhibition curve with a large enough effect in the signal ratio in the repeat runs, not every such curve was filed as active; the % refers to the signal ratio)
Androgen receptor (Homo sapiens), sequence (P10275 whole entry, looked up): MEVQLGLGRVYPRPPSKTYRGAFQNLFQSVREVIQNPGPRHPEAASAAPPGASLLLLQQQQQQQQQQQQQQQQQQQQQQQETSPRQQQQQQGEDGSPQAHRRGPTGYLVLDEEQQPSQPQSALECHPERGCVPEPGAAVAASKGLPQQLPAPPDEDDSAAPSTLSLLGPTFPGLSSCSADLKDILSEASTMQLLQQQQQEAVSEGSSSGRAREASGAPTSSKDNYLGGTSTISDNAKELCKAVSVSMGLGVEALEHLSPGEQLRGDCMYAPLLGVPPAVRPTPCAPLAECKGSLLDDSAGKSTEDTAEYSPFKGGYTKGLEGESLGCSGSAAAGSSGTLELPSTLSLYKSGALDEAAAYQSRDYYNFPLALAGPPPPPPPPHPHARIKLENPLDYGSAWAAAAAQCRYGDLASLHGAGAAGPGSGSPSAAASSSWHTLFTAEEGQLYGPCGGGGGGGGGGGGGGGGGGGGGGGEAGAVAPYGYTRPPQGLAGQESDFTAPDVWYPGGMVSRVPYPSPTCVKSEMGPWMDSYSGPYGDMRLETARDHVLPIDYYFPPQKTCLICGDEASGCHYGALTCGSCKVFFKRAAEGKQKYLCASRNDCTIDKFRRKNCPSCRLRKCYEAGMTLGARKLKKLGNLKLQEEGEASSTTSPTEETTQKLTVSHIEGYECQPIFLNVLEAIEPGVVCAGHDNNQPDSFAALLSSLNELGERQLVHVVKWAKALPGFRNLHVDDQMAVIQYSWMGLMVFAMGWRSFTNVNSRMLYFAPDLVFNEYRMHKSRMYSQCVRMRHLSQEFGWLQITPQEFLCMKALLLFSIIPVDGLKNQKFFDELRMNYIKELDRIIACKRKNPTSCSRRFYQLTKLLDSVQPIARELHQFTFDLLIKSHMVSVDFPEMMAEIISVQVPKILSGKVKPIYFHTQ
Method in brief: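 R1881 agonist challenge of a HEK293 UAS-beta-lactamase AR reporter line in the presence of compound (16 h, 37C); signal taken as FRET fluorescence after 2 h with LiveBLAzer B/G substrate at room temperature.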

[17] = target: Androgen receptor (Homo sapiens) (UniProt P10275); assay: qHTS assay to identify small molecule agonists of the androgen receptor (AR) signaling pathway (AID 743036; active = well fitted activation curve with a large enough effect in the signal ratio in the repeat runs, with a control signal flat, not every such curve was filed as active; the % refers to the signal ratio)
Method in brief: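 Agonist activity was scored by beta-lactamase reporter fluorescence in stably transfected HEK293 cells exposed to compounds for 16 h at 37C and 5% CO2. Substrate loading took 2 h at room temperature.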

[18] = target: Androgen receptor (Homo sapiens) (UniProt P10275); assay: qHTS assay to identify small molecule agonists of the androgen receptor (AR) signaling pathway using the MDA cell line (AID 743040; note: nearly all actives have a fitted effect of over 20% in size)
Method in brief: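 Cell-based luciferase reporter: MDA-kb2, MMTV promoter (AR + GR response elements). 16 h compound exposure at 37C; ONE-Glo, 30 min RT, luminescence.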

[19] = target: Androgen receptor (Homo sapiens) (UniProt P10275); assay: qHTS assay to identify small molecule antagonists of the androgen receptor (AR) signaling pathway using the MDA cell line (AID 743042; note: nearly all actives have a fitted effect of over 55% in size)
Method in brief: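 MDA-kb2 cells (human breast carcinoma, stably carrying an MMTV-luciferase reporter responsive to AR and GR) were plated at 3,000 cells/well and preincubated 5 hr at 37C, then given compound plus R1881 agonist for 16 h. ONE-Glo luminescence was read.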

Compound	Potency [1]	Potency [2]	Potency [3]	outcome [4]	outcome [5]	Potency [6]	Potency [7]	Potency [8]	Potency [9]	Potency [10]	Potency [11]	Potency [12]	outcome [13]	outcome [14]	outcome (Aromatase (Homo sapiens))	Potency [15]	Potency [16]	outcome [17]	outcome [18]	outcome [19]
CCC(=O)c1ccc(O)cc1	inactive	inactive	inactive	inactive	inactive	inactive	inactive	inactive	inactive	inactive	inactive	inactive	inactive	inactive	inactive					
CCCCCCCCCCCCCCCC(=O)NCCO	inactive	inactive	inactive	inactive	inactive		inactive	inactive		inactive				inactive	inactive	inactive				
C=CCOc1c(Br)cc(Br)cc1Br	inactive	inactive	inactive	inactive	inactive	inactive	inactive	inactive	inactive		inactive	inactive	inactive	inactive	inactive					
O=C(/C=C/c1ccccc1)NCCO	inactive	inactive	inactive	inactive	inactive	inactive	inactive	inactive	inactive	inactive	inactive	inactive	inactive	inactive	inactive					
Cc1ccccc1N1CCN(CCc2nnc3n2CCCC3)CC1	inactive	inactive	inactive	inactive		inactive	inactive	inactive		inactive				inactive	inactive	inactive				
O=C(O)Cc1cccc(-c2cc(CCCCCCc3ccc(O[C@H]4O[C@H](CO)[C@@H](O)[C@H](O)[C@@H]4O)c(-c4cccc(CC(=O)O)c4)c3)ccc2O[C@H]2O[C@H](CO)[C@@H](O)[C@H](O)[C@@H]2O)c1	inactive	inactive	inactive		inactive		inactive	inactive						inactive	inactive	inactive				
CO[Si](CCCCl)(OC)OC	inactive	inactive	inactive	inactive	inactive	inactive	inactive	inactive	inactive	inactive	inactive	inactive	inactive	inactive	inactive					
C=C(C)C(=O)OCCCCCCOC(=O)C(=C)C	inactive	inactive	inactive	inactive	inactive	inactive	inactive	inactive		inactive				inactive						
CC1=NN(c2ccc(S(=O)(=O)O)cc2)C(=O)C1N=Nc1ccccc1 (configuration not stated)	inactive	inactive	inactive	inactive			inactive	inactive	inactive	inactive	inactive	inactive	inactive		inactive	inactive				
OC(CCN1CCCCC1)(c1ccccc1)c1ccccc1	inactive	13.3 µM (active)	23.7 µM (active)	inactive				inactive	inactive	inactive	inactive	inactive			inactive		inactive	inactive	inactive	inactive
CC(C)(CO)[C@@H](O)C(=O)NCCCO	inactive	inactive	inactive	inactive	inactive				inactive	inactive	inactive	inactive	inactive	inactive	inactive	inactive				
C/C=C(\C)C(=O)OCC/C=C\CC	inactive	inactive	inactive	inactive	inactive			inactive		inactive				inactive		inactive				
CC(=O)/C=C/c1ccco1	inactive	inactive	inactive	inactive		inactive	inactive	inactive	inactive	inactive	inactive	inactive	inactive	inactive	inactive	inactive				
CN[C@@H]1[C@H](O)[C@H](NC)[C@H]2O[C@@]3(O)C(=O)C[C@@H](C)O[C@H]3O[C@@H]2[C@H]1O	inactive	inactive	inactive		inactive	inactive	inactive	inactive	inactive	inactive	inactive	inactive	inactive		inactive	inactive	inactive	inactive	inactive	inactive
O=P(O)(O)OCC(O)CO (configuration not stated)	inactive	inactive	inactive	inactive	inactive	inactive	inactive	inactive	inactive		inactive	inactive	inactive	inactive	inactive					
Cc1cccc(Nc2ccncc2S(=O)(=O)NC(=O)NC(C)C)c1	inactive	inactive	inactive	inactive	inactive	inactive	inactive	inactive	inactive	inactive	inactive	inactive	inactive	inactive	inactive					
CC(C)CCO	inactive	inactive	inactive	inactive	inactive	inactive	inactive	inactive	inactive	inactive	inactive	inactive	inactive	inactive	inactive					
Nc1cc(S(=O)(=O)O)ccc1S(=O)(=O)O	inactive	inactive	inactive		inactive	inactive	inactive	inactive		inactive				inactive	inactive	inactive				
CCC1COC(=O)O1 (configuration not stated)	inactive	inactive	inactive	inactive	inactive	inactive	inactive	inactive	inactive	inactive	inactive	inactive		inactive	inactive					
CCCCOC(=O)[C@@H](C)Oc1ccc(Oc2ccc(C(F)(F)F)cn2)cc1	inactive	inactive	inactive	inactive	inactive	inactive	inactive	inactive		inactive	inactive	61.5 µM (active)		inactive						
CCNC(=O)NCCCOc1cccc(CN2CCCCC2)c1	inactive	inactive	inactive	inactive	inactive	inactive	inactive	inactive	inactive		inactive	inactive	inactive	inactive	inactive					
